# In PubChem BioAssay (NCI):
# About 79,000 compounds went through this panel and 15% of them were active in at least one assay; those are over-represented in the sample as a whole. A number with no mark means an inactive call. Active and inactive are the calls of the source. Cut-off read from the data, not from the text of the source: active = growth inhibition above about 70%; inactive = the rest.
# How the values were obtained:
# [1] = NCI Yeast Anticancer Drug Screen. Data for the rad52 strain (AID 147);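 note: 0% = growth of vehicle-treated control cultures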; settings: S. cerevisiae rad52 mutant growth inhibition, hits give high values
# Method in brief: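 Growth of repair-deficient yeast cells was compared between compound-treated and vehicle-treated cultures to give percent inhibition.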
# [2] = NCI Yeast Anticancer Drug Screen. Data for the wt1 strain (AID 149);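 note: 0% = growth of vehicle-treated wt1 cultures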; settings: S. cerevisiae wt1 strain (SPY 50644) growth inhibition, hits give high values
# Method in brief: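 Yeast wt1 strain exposed to compounds; growth inhibition measured relative to vehicle-treated controls.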
# [3] = NCI Yeast Anticancer Drug Screen. Data for the rad50EPP+ strain (AID 151);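 note: 0% = growth of vehicle-treated control cultures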; settings: S. cerevisiae rad50 mutant strain, hits give high values
# Method in brief: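 Measured: growth inhibition of rad50EPP+ yeast. Reference: vehicle-treated controls. Screen uses strains with defined genetic alterations in DNA damage repair or cell cycle control.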
# [4] = NCI Yeast Anticancer Drug Screen. Data for the mgt1 strain (AID 153); settings: S. cerevisiae mgt1 mutant growth inhibition, hits give high values
# Method in brief: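 Compounds were applied to mgt1 mutant yeast, and growth was then compared against vehicle-treated control cultures to give percent inhibition.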
# [5] = NCI Yeast Anticancer Drug Screen. Data for the rad50 strain (AID 155);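 note: 0% = growth of vehicle-only cultures of the same strain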; settings: S. cerevisiae rad50 strain growth inhibition, hits give high values
# Method in brief: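 Yeast carrying a defined DNA repair defect were exposed to test compounds, and growth was compared with vehicle-treated controls to give percent inhibition.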
# [6] = NCI Yeast Anticancer Drug Screen. Data for the mec2-1 strain (AID 157); settings: S. cerevisiae mec2-1 strain, hits give high values
# Method in brief: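 Compounds were applied to mec2-1 yeast cells. Their growth was then compared with that of vehicle-treated cultures to give growth inhibition.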
# [7] = NCI Yeast Anticancer Drug Screen. Data for the rad14 strain (AID 159);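 note: 0% = growth of vehicle-treated control cultures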; settings: S. cerevisiae rad14 strain growth inhibition, hits give high values
# Method in brief: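 Yeast cells carrying a defined DNA-repair defect were exposed to compounds, and growth inhibition was calculated relative to vehicle-treated control cultures.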
# [8] = NCI Yeast Anticancer Drug Screen. Data for the sgs1 mgt1 strain (AID 161);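 note: 0% = growth of cultures given vehicle only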; settings: S. cerevisiae sgs1 mgt1 strain, hits give high values
# Method in brief: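 Growth of a repair-deficient yeast mutant was monitored after compound treatment and expressed as inhibition relative to vehicle-treated cultures.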
# [9] = NCI Yeast Anticancer Drug Screen. Data for the CLN2oe strain (AID 163);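 note: 0% = growth of vehicle-only control cultures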; settings: S. cerevisiae CLN2oe strain, hits give high values
# Method in brief: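 Cells of an engineered yeast line with disturbed cell-cycle regulation are treated with compound. Inhibition of growth is then calculated relative to the vehicle-treated reference.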
# [10] = NCI Yeast Anticancer Drug Screen. Data for the cln2 rad14 strain (AID 165);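 note: 0% = growth equal to vehicle treated cultures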; settings: S. cerevisiae cln2 rad14 strain, hits give high values
# Method in brief: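 Strain: cln2 rad14 yeast, altered in cell cycle control and DNA damage repair. Read-out: growth inhibition vs vehicle.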
# [11] = NCI Yeast Anticancer Drug Screen. Data for the bub3 strain (AID 167); settings: S. cerevisiae bub3 mutant strain, hits give high values
# Method in brief: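 Compounds were applied to a genetically altered yeast strain carrying a cell-cycle control defect. Growth inhibition was scored against vehicle-treated controls.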
# [12] = NCI Yeast Anticancer Drug Screen. Data for the wt2 strain (AID 169);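 note: 0% = growth of vehicle-treated yeast cultures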; settings: S. cerevisiae wt2 strain growth inhibition, hits give high values
# Method in brief: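 Growth of compound-treated yeast is measured and expressed as inhibition relative to vehicle-only controls.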
# [13] = NCI Yeast Anticancer Drug Screen. Data for the mlh1 strain (AID 171);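 note: 0% = growth of vehicle-treated control cultures of the same strain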; settings: S. cerevisiae mlh1 strain growth inhibition, hits give high values
# Method in brief: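 Test agents were incubated with yeast bearing a defined DNA damage repair or cell cycle control alteration; values are growth inhibition normalised to vehicle-treated cultures.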
# [14] = NCI Yeast Anticancer Drug Screen. Data for the sgs1 strain (AID 173);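 note: 0% = growth of vehicle-only control cultures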; settings: S. cerevisiae sgs1 mutant, hits give high values
# Method in brief: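 Strain with an altered DNA repair or cell cycle pathway exposed to compound. Growth then measured. Value = inhibition versus vehicle control.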
# [15] = NCI Yeast Anticancer Drug Screen. Data for the mlh1 rad18 strain (AID 175); settings: S. cerevisiae mlh1 rad18 strain growth inhibition, hits give high values
# Method in brief: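 A repair-deficient yeast strain is exposed to test compound, and growth is scored relative to vehicle-treated controls.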
# [16] = NCI Yeast Anticancer Drug Screen. Data for the rad18 strain (AID 177); settings: S. cerevisiae rad18 mutant growth inhibition, hits give high values
# Method in brief: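 DNA-repair-defective yeast; compound treatment; growth inhibition scored against vehicle.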
# [17] = at 5.0 µM (retest, dose inferred, filed as 0.5)
# [18] = at 50.0 µM (retest, dose inferred, filed as 5.0)
structure (smiles),measurement,setting,value
Cc1cccc2c1C1c3c(C)cccc3C(CC(=O)O)CC1CC2 (stereo unspecified),growth inhibition,[1]; at 1.2 µM,13%
same,growth inhibition,[1]; at 3.7 µM,92% (active)
same,growth inhibition,[1]; at 11.0 µM,97% (active)
same,growth inhibition,[1]; at 33.0 µM,95% (active)
same,growth inhibition,[1]; at 100.0 µM,88% (active)
same,growth inhibition,[2]; at 1.2 µM,2%
same,growth inhibition,[2]; at 3.7 µM,77% (active)
same,growth inhibition,[2]; at 11.0 µM,98% (active)
same,growth inhibition,[2]; at 33.0 µM,96% (active)
same,growth inhibition,[2]; at 100.0 µM,92% (active)
same,growth inhibition,[3]; at 1.2 µM,15%
same,growth inhibition,[3]; at 3.7 µM,25%
same,growth inhibition,[3]; at 11.0 µM,53%
same,growth inhibition,[3]; at 33.0 µM,66%
same,growth inhibition,[3]; at 100.0 µM,48%
same,growth inhibition,[4]; at 1.2 µM,0%
same,growth inhibition,[4]; at 3.7 µM,47%
same,growth inhibition,[4]; at 11.0 µM,98% (active)
same,growth inhibition,[4]; at 33.0 µM,97% (active)
same,growth inhibition,[4]; at 100.0 µM,92% (active)
same,growth inhibition,[5]; at 1.2 µM,13%
same,growth inhibition,[5]; at 3.7 µM,90% (active)
same,growth inhibition,[5]; [17],22%
same,growth inhibition,[5]; at 11.0 µM,97% (active)
same,growth inhibition,[5]; at 33.0 µM,93% (active)
same,growth inhibition,[5]; [18],96% (active)
same,growth inhibition,[5]; at 50.0 µM,99% (active)
same,growth inhibition,[5]; at 100.0 µM,85% (active)
same,growth inhibition,[6]; at 1.2 µM,5%
same,growth inhibition,[6]; at 3.7 µM,61%
same,growth inhibition,[6]; [17],8%
same,growth inhibition,[6]; at 11.0 µM,98% (active)
same,growth inhibition,[6]; at 33.0 µM,96% (active)
same,growth inhibition,[6]; [18],98% (active)
same,growth inhibition,[6]; at 50.0 µM,99% (active)
same,growth inhibition,[6]; at 100.0 µM,90% (active)
same,growth inhibition,[7]; at 1.2 µM,5%
same,growth inhibition,[7]; at 3.7 µM,83% (active)
same,growth inhibition,[7]; at 11.0 µM,98% (active)
same,growth inhibition,[7]; at 33.0 µM,95% (active)
same,growth inhibition,[7]; at 100.0 µM,90% (active)
same,growth inhibition,[8]; [17],11%
same,growth inhibition,[8]; [18],98% (active)
same,growth inhibition,[8]; at 50.0 µM,99.5% (active)
same,growth inhibition,[9]; at 1.2 µM,16%
same,growth inhibition,[9]; at 3.7 µM,90% (active)
same,growth inhibition,[9]; at 11.0 µM,99% (active)
same,growth inhibition,[9]; at 33.0 µM,94% (active)
same,growth inhibition,[9]; at 100.0 µM,88% (active)
same,growth inhibition,[10]; [17],6%
same,growth inhibition,[10]; [18],98% (active)
same,growth inhibition,[10]; at 50.0 µM,98.8% (active)
same,growth inhibition,[11]; at 1.2 µM,10%
same,growth inhibition,[11]; at 3.7 µM,71% (active)
same,growth inhibition,[11]; [17],6%
same,growth inhibition,[11]; at 11.0 µM,97% (active)
same,growth inhibition,[11]; at 33.0 µM,95% (active)
same,growth inhibition,[11]; [18],96% (active)
same,growth inhibition,[11]; at 50.0 µM,98.8% (active)
same,growth inhibition,[11]; at 100.0 µM,87% (active)
same,growth inhibition,[12]; at 1.2 µM,5%
same,growth inhibition,[12]; at 3.7 µM,60%
same,growth inhibition,[12]; at 11.0 µM,98% (active)
same,growth inhibition,[12]; at 33.0 µM,96% (active)
same,growth inhibition,[12]; at 100.0 µM,90% (active)
same,growth inhibition,[13]; at 1.2 µM,6%
same,growth inhibition,[13]; at 3.7 µM,71% (active)
same,growth inhibition,[13]; at 11.0 µM,98% (active)
same,growth inhibition,[13]; at 33.0 µM,97% (active)
same,growth inhibition,[13]; at 100.0 µM,90% (active)
same,growth inhibition,[14]; at 1.2 µM,10%
same,growth inhibition,[14]; at 3.7 µM,75% (active)
same,growth inhibition,[14]; at 11.0 µM,98% (active)
same,growth inhibition,[14]; at 33.0 µM,96% (active)
same,growth inhibition,[14]; at 100.0 µM,92% (active)
same,growth inhibition,[15]; [17],7%
same,growth inhibition,[15]; [18],97% (active)
same,growth inhibition,[15]; at 50.0 µM,99.2% (active)
same,growth inhibition,[16]; at 1.2 µM,11%
same,growth inhibition,[16]; at 3.7 µM,69%
same,growth inhibition,[16]; at 11.0 µM,98% (active)
same,growth inhibition,[16]; at 33.0 µM,95% (active)
same,growth inhibition,[16]; at 100.0 µM,88% (active)
COC(=N)c1ccc(O)c(C)c1,growth inhibition,[1]; at 1.2 µM,-3%
same,growth inhibition,[1]; at 3.7 µM,-6%
same,growth inhibition,[1]; at 11.0 µM,-11%
same,growth inhibition,[1]; at 33.0 µM,-16%
same,growth inhibition,[1]; at 100.0 µM,-5%
same,growth inhibition,[2]; at 1.2 µM,-6%
same,growth inhibition,[2]; at 3.7 µM,-5%
same,growth inhibition,[2]; at 11.0 µM,-6%
same,growth inhibition,[2]; at 33.0 µM,-5%
same,growth inhibition,[2]; at 100.0 µM,-3%
same,growth inhibition,[3]; at 1.2 µM,-1%
same,growth inhibition,[3]; at 3.7 µM,1%
same,growth inhibition,[3]; at 11.0 µM,5%
same,growth inhibition,[3]; at 33.0 µM,11%
same,growth inhibition,[3]; at 100.0 µM,9%
same,growth inhibition,[4]; at 1.2 µM,-4%
same,growth inhibition,[4]; at 3.7 µM,-3%
same,growth inhibition,[4]; at 11.0 µM,-2%
same,growth inhibition,[4]; at 33.0 µM,-3%
same,growth inhibition,[4]; at 100.0 µM,-3%
same,growth inhibition,[5]; at 1.2 µM,-7%
same,growth inhibition,[5]; at 3.7 µM,-19%
same,growth inhibition,[5]; [17],-138%
same,growth inhibition,[5]; at 11.0 µM,-6%
same,growth inhibition,[5]; at 33.0 µM,7%
same,growth inhibition,[5]; [18],10%
same,growth inhibition,[5]; at 50.0 µM,50.4%
same,growth inhibition,[5]; at 100.0 µM,3%
same,growth inhibition,[6]; at 1.2 µM,0%
same,growth inhibition,[6]; at 3.7 µM,0%
same,growth inhibition,[6]; [17],-46%
same,growth inhibition,[6]; at 11.0 µM,-1%
same,growth inhibition,[6]; at 33.0 µM,1%
same,growth inhibition,[6]; [18],-21%
same,growth inhibition,[6]; at 50.0 µM,2.2%
same,growth inhibition,[6]; at 100.0 µM,1%
same,growth inhibition,[7]; at 1.2 µM,-3%
same,growth inhibition,[7]; at 3.7 µM,0%
same,growth inhibition,[7]; at 11.0 µM,-2%
same,growth inhibition,[7]; at 33.0 µM,-4%
same,growth inhibition,[7]; at 100.0 µM,-1%
same,growth inhibition,[8]; [17],-53%
same,growth inhibition,[8]; [18],-40%
same,growth inhibition,[8]; at 50.0 µM,-8.2%
same,growth inhibition,[9]; at 1.2 µM,-2%
same,growth inhibition,[9]; at 3.7 µM,3%
same,growth inhibition,[9]; at 11.0 µM,0%
same,growth inhibition,[9]; at 33.0 µM,-3%
same,growth inhibition,[9]; at 100.0 µM,-6%
same,growth inhibition,[10]; [17],-52%
same,growth inhibition,[10]; [18],-22%
same,growth inhibition,[10]; at 50.0 µM,-38.2%
same,growth inhibition,[11]; at 1.2 µM,-3%
same,growth inhibition,[11]; at 3.7 µM,-5%
same,growth inhibition,[11]; [17],-61%
same,growth inhibition,[11]; at 11.0 µM,0%
same,growth inhibition,[11]; at 33.0 µM,-2%
same,growth inhibition,[11]; [18],78% (active)
same,growth inhibition,[11]; at 50.0 µM,5.2%
same,growth inhibition,[11]; at 100.0 µM,4%
same,growth inhibition,[12]; at 1.2 µM,-2%
same,growth inhibition,[12]; at 3.7 µM,0%
same,growth inhibition,[12]; at 11.0 µM,-2%
same,growth inhibition,[12]; at 33.0 µM,-4%
same,growth inhibition,[12]; at 100.0 µM,-1%
same,growth inhibition,[13]; at 1.2 µM,6%
same,growth inhibition,[13]; at 3.7 µM,-6%
same,growth inhibition,[13]; at 11.0 µM,-7%
same,growth inhibition,[13]; at 33.0 µM,-7%
same,growth inhibition,[13]; at 100.0 µM,-7%
same,growth inhibition,[14]; at 1.2 µM,-1%
same,growth inhibition,[14]; at 3.7 µM,-1%
same,growth inhibition,[14]; at 11.0 µM,-1%
same,growth inhibition,[14]; at 33.0 µM,-2%
same,growth inhibition,[14]; at 100.0 µM,-2%
same,growth inhibition,[15]; [17],-123%
same,growth inhibition,[15]; [18],-74%
same,growth inhibition,[15]; at 50.0 µM,-6.9%
same,growth inhibition,[16]; at 1.2 µM,-2%
same,growth inhibition,[16]; at 3.7 µM,-1%
same,growth inhibition,[16]; at 11.0 µM,1%
same,growth inhibition,[16]; at 33.0 µM,3%
same,growth inhibition,[16]; at 100.0 µM,8%
